# Measurements published in PubChem BioAssay (NCATS).
# Values joined by “and” are separate entries in the source; they are usually repeats but may differ in a detail not shown here. Equal entries are not always repeated. Results filed as inconclusive are left out. A call without a number means that no potency is given here. Some structures have more than one record in an assay (separate samples or runs), and their calls can disagree. Active and inactive are the calls of the source. Calls come from the whole dose curve; as a rule, active = well fitted curve in the direction sought with a large enough effect; inconclusive = small, poorly fitted or top-dose-only effect, or another doubt; inactive = no such curve, though single readings can be large; an effect the other way counts as inactive or inconclusive.
# Experiments:
# [1] = qHTS for Inhibitors of Ubiquitin-specific Protease USP2a Using CHOP2 as the Reporter: Cytotox Assay (AID 652170); note: series mostly up to about 46 µM; nearly all actives have a fitted effect of over 70% in size
# Method in brief: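 HCT116 human colon cancer cells, 600 per well in DMEM with 10% FBS, exposed to compounds for 72 hr at 37 deg C. ATP measured by CellTiter-Glo luminescence, normalized to DMSO cells and no-cell background.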
# [2] = biological target: Ubiquitin carboxyl-terminal hydrolase 2 (Homo sapiens) (UniProt O75604); test: qHTS for Inhibitors of Ubiquitin-specific Protease USP2a Using CHOP2 as the Reporter: K484 Substrate (AID 652173);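 note: cleavage of internally quenched K48 di-ubiquitin substrate measured as rising fluorescence over time; nearly all actives have a fitted effect of over 70% in size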; note: potency is the fitted concentration of half-maximal effect
# Sequence of Ubiquitin carboxyl-terminal hydrolase 2 (Homo sapiens) (O75604 whole entry, looked up): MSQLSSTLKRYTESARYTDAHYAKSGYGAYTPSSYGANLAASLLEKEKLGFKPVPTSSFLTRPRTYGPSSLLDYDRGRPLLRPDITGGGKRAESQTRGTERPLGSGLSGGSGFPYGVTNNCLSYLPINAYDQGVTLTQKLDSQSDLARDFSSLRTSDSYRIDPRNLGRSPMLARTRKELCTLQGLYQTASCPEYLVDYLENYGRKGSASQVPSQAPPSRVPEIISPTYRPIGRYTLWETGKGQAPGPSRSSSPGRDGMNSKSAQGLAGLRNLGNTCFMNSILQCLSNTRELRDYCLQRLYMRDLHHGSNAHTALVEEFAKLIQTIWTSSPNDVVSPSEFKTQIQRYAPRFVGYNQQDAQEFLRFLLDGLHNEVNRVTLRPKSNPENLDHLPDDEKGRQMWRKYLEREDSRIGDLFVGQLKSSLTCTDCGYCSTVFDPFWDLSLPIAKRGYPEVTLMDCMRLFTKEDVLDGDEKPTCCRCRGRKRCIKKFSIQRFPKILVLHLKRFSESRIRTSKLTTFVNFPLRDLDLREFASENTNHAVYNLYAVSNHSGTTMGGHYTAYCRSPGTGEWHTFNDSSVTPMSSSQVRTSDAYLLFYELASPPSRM
# Method in brief: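 USP2 (dispensed at 5 nM) was pinned with compounds, then DiUb K48 internally quenched fluorescent substrate (dispensed at 100 nM) was added. The buffer was 20 mM Tris pH 8, 2 mM beta-mercaptoethanol and 0.05% CHAPS. Cleavage was read kinetically as rising fluorescence, Ex 525/Em 598.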
# [3] = biological target: Tyrosine-protein kinase Yes (Homo sapiens) (UniProt P07947); test: qHTS for small molecule inhibitors of Yes1 kinase: Primary Screen (AID 686947); note: nearly all actives have a fitted effect of over 60% in size; note: potency is the fitted concentration of half-maximal effect
# Sequence of Tyrosine-protein kinase Yes (Homo sapiens) (P07947 whole entry, looked up): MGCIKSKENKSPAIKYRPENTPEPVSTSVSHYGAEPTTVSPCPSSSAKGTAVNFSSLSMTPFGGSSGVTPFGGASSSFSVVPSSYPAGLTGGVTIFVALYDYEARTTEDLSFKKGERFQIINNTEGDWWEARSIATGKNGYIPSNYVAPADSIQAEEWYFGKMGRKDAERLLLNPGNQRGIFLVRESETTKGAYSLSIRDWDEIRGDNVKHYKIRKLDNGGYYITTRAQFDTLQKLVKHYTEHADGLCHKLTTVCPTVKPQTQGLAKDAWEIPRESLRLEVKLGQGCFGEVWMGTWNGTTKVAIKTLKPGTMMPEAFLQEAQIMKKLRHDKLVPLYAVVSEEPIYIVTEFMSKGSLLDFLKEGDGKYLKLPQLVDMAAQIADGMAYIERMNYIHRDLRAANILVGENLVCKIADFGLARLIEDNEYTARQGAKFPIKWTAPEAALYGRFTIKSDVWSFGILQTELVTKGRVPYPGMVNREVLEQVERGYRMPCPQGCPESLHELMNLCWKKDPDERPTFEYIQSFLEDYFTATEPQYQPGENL
# Method in brief: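 Yes1 (4 nM) preincubated 20 min with compound, then 60 min room-temperature reaction with 0.1 mM ATP and 0.3 mg/mL poly(E4Y) in pH 7.5 Tris, 10 mM MgCl2. ADP measured by ADP-Glo luminescence, normalised to enzyme/no-enzyme controls.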
# [4] = qHTS for small molecule inhibitors of Yes1 kinase: Counter Assay (AID 686950);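 note: no kinase present so only ADP-Glo detection of a fixed ADP amount is tested; luminescence from ADP-Glo reporting ADP in a fixed ATP and ADP mixture; series mostly up to about 77 µM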
# Method in brief: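 Luminescence read-out from ADP-Glo quantifies a fixed ADP amount (0.02 mM ADP with 0.08 mM ATP) after 60 min at room temperature; signal is normalized between DMSO wells with ATP/ADP and with 0.1 mM ATP alone.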
smiles,measurement,setting,value
O=C1CCCc2cc(S(=O)(=O)Nc3cnccc3C(=O)Nc3nc(-c4ccccc4)cs3)ccc2N1,Potency,[1],inactive
same,Potency,[2],7.69 µM (active)
O=C(Nc1nc(-c2ccccc2)cs1)c1ccncc1NS(=O)(=O)c1ccccc1Cl,Potency,[1],inactive
same,Potency,[2],1.53 µM (active)
Cc1ccc(-c2cc(C(=O)Nc3ccc(S(N)(=O)=O)cc3)c3cccc(C)c3n2)cc1C,Potency,[1],inactive
same,Potency,[2],17.2 µM (active) and 6.85 µM (active)
CCN(CC)C(=O)C1CCC(C(=O)Nc2ccc([S+](=O)([O-])Nc3nccs3)cc2)CC1 (configuration not stated),Potency,[1],inactive
same,Potency,[2],inactive
Cc1ccc(-c2cc(C(=O)Nc3ccc(C#N)cc3)c3ccccc3n2)cc1C,Potency,[2],12.2 µM (active)
O=C(Nc1nc(-c2ccccc2)cs1)c1ccncc1NS(=O)(=O)c1ccc(-c2ccccc2)cc1,Potency,[2],1.53 µM (active)
CS(=O)(=O)c1ccc(Oc2nccc(-c3c(-c4ccc(F)cc4)ncn3C3CCNCC3)n2)cc1,Potency,[3],inactive
same,outcome,[4],inactive
Cc1nnc(-c2cccc(-c3ccc(C(=O)NCC4CC4)cc3)c2)o1,Potency,[3],inactive
same,outcome,[4],inactive
NC(=O)c1cccc(Nc2nccc(Nc3cccc(F)c3)n2)c1,Potency,[3],1.16 µM (active)
same,outcome,[4],inactive
Cc1nc(-c2ccccc2)n2nc(NCCCN3CCOCC3)ncc12,Potency,[3],32.8 µM (active)
same,outcome,[4],inactive
Cc1ccc(S(=O)(=O)Nc2ccc(C(=O)Nc3nc(-c4ccccc4)cs3)cc2Cl)cc1,Potency,[2],2.17 µM (active)
Cc1ccc(C(=O)NC(C)C)cc1-c1ccc(C(=O)NCC2CC2)cc1,Potency,[3],inactive
same,outcome,[4],inactive
CS(=O)(=O)CCNCc1ccc(-c2ccc3ncnc(Nc4ccc(OCc5cccc(F)c5)c(C(F)(F)F)c4)c3c2)o1,Potency,[3],inactive
same,outcome,[4],inactive
COc1ccccc1S(=O)(=O)Nc1cnccc1C(=O)Nc1nc(-c2ccccc2)cs1,Potency,[1],inactive
same,Potency,[2],13.7 µM (active)
Nc1ncc(-c2cccc(S(N)(=O)=O)c2)c2scc(-c3ccc(F)c(Cl)c3)c12,Potency,[3],0.368 µM (active)
same,outcome,[4],inactive
Nc1nc(-c2ccccn2)c(-c2ccc3ncccc3n2)s1,Potency,[3],inactive
same,outcome,[4],inactive
CN1CCC(C(=O)Nc2n[nH]c3nnc(-c4ccccc4)cc23)CC1,Potency,[3],13 µM (active)
same,outcome,[4],inactive
O=C(Nc1nc(-c2ccccc2)cs1)c1ccncc1NS(=O)(=O)c1ccc(F)cc1,Potency,[1],inactive
same,Potency,[2],3.06 µM (active)
COc1cc2ncn(-c3cc(OCCc4ccccc4)c(C(N)=O)s3)c2cc1OC,Potency,[3],inactive
same,outcome,[4],inactive
COc1cc2ncn(-c3cc(OCc4ccccc4Cl)c(C(N)=O)s3)c2cc1OC,Potency,[3],5.19 µM (active)
same,outcome,[4],inactive
CC(C)Cc1ccc(-c2csc(Nc3ccc(S(=O)(=O)Nc4nccs4)cc3)n2)cc1,Potency,[1],inactive
same,Potency,[2],5.44 µM (active)
Cc1ccc(-c2cc(C(=O)Nc3cccc(S(N)(=O)=O)c3)c3ccccc3n2)cc1C,Potency,[2],5.44 µM (active)
CCS(=O)(=O)c1ccc(OC)c(Nc2ncc(-c3cccc(OC)c3)o2)c1,Potency,[3],0.13 µM (active)
same,outcome,[4],inactive
COc1ccc(-c2csc(NC(=O)c3ccncc3NS(=O)(=O)c3ccc(C)cc3)n2)cc1,Potency,[2],2.17 µM (active)
CCn1c(-c2nonc2N)nc2c(C#CC(C)(C)O)ncc(OCC3CCCN3)c21 (configuration not stated),Potency,[3],26 µM (active)
same,outcome,[4],inactive
Fc1ccc(Nc2nccc(-c3c(-c4ccc(C(F)(F)F)cc4)nn4ncccc34)n2)cc1F,Potency,[3],inactive
same,outcome,[4],inactive
CCc1ccc(Oc2nccc(-c3c(-c4ccc(F)cc4)ncn3C3CCNCC3)n2)cc1,Potency,[3],inactive
same,outcome,[4],inactive
CN(C)CCNC(=O)Nc1ccc(N(C)c2ccnc(Nc3ccc(CS(C)(=O)=O)cc3)n2)cc1,Potency,[3],7.33 µM (active)
same,outcome,[4],inactive
COc1ccc(-c2nn3ncccc3c2-c2ccnc(Nc3ccc4c(c3)OCCO4)n2)cc1,Potency,[3],0.0292 µM (active)
same,outcome,[4],inactive
Cc1ccc(S(=O)(=O)Nc2cnccc2C(=O)Nc2nc(-c3cc4ccccc4o3)cs2)cc1,Potency,[2],1.93 µM (active)
CNS(=O)(=O)c1ccc(NC(=O)c2cc(-c3ccc(C)c(C)c3)nc3ccccc23)cc1,Potency,[1],inactive
same,Potency,[2],4.85 µM (active)
O=C(Nc1nc(-c2ccccc2)cs1)c1ccncc1NS(=O)(=O)c1ccc2c(c1)CCC2,Potency,[2],1.93 µM (active)
O=C(Nc1nc(-c2ccccc2)cs1)c1ccncc1NS(=O)(=O)c1ccc(F)c(F)c1,Potency,[1],inactive
same,Potency,[2],2.17 µM (active)
O=C(Nc1nc(-c2ccccc2)cs1)c1ccncc1NS(=O)(=O)c1ccc(F)cc1Cl,Potency,[1],inactive
same,Potency,[2],1.93 µM (active)
Cc1ccc(-c2cc(C(=O)Nc3ccc4ccccc4c3)c3ccccc3n2)cc1C,Potency,[1],inactive
same,Potency,[2],19.3 µM (active)
COc1ccc(S(=O)(=O)Nc2cnccc2C(=O)Nc2nc(-c3ccccc3)cs2)cc1,Potency,[1],inactive
same,Potency,[2],3.85 µM (active)
Cc1ccc(-c2cc(C(=O)Nc3ccc4[nH]ccc4c3)c3ccccc3n2)cc1C,Potency,[1],inactive
same,Potency,[2],8.63 µM (active)
Cc1ccc(-c2csc(Nc3ccc(S(=O)(=O)Nc4nccs4)cc3)n2)cc1C,Potency,[1],inactive
same,Potency,[2],4.32 µM (active)
CS(=O)(=O)CCNCc1ccc(-c2ccc3ncnc(Nc4ccc(OCc5ccccc5)cc4)c3c2)o1,Potency,[3],0.463 µM (active)
same,outcome,[4],inactive
ON=C1CCc2cc(-c3nc(C4CCNCC4)[nH]c3-c3ccncc3)ccc21,Potency,[3],inactive
same,outcome,[4],inactive
Cc1ccc(S(=O)(=O)Nc2cnccc2C(=O)Nc2nc(-c3cc(Br)cs3)cs2)cc1,Potency,[2],2.17 µM (active)
O=C(Nc1nc(-c2ccc(F)cc2)cs1)c1ccncc1NS(=O)(=O)c1ccccc1Cl,Potency,[1],inactive
same,Potency,[2],3.06 µM (active)
CCn1cc(-c2ccnc3[nH]ccc23)c(-c2cccc(NC(=O)Nc3ccc(OCc4ccccc4)cc3)c2)n1,Potency,[3],9.23 µM (active)
same,outcome,[4],inactive
O=S(=O)(Nc1nccs1)c1ccc(Nc2nc(-c3ccc(Cl)c(Cl)c3)cs2)cc1,Potency,[1],inactive
same,Potency,[2],27.3 µM (active)
CCc1cccc(NC(=O)Nc2ccc(Oc3ccc4nc(NC(=O)OC)[nH]c4c3)cc2)c1,Potency,[3],inactive
same,outcome,[4],inactive
CS(=O)(=O)CCNCc1ccc(-c2ccc3ncnc(Nc4ccc(OCc5ccccc5)c(Br)c4)c3c2)o1,Potency,[3],2.32 µM (active)
same,outcome,[4],inactive
O=C(OC1CNC(C#Cc2cc3ncnc(Nc4ccc(OCc5cccc(F)c5)c(Cl)c4)c3s2)C1)N1CCOCC1 (configuration not stated),Potency,[3],6.54 µM (active)
same,outcome,[4],inactive
CN1CCN(Cc2ccc(-c3cc4ncnc(Nc5ccc(OCc6cccc(F)c6)c(Cl)c5)c4s3)o2)CC1,Potency,[3],0.823 µM (active)
same,outcome,[4],inactive
COc1ccc2cc(-c3c(-c4ccncc4)nc(-c4ccc(S(C)(=O)=O)cc4C)n3C)ccc2c1,Potency,[3],1.84 µM (active)
same,outcome,[4],inactive
CCn1c(-c2nonc2N)nc2c(C#CC(C)(C)O)nc(OC(CN)c3ccccc3)cc21 (configuration not stated),Potency,[3],0.654 µM (active)
same,outcome,[4],inactive
Oc1[nH]c2ccccc2c1C=Nc1ccc(-n2cncn2)cc1,Potency,[3],9.23 µM (active)
same,outcome,[4],inactive
CC(C)=Cc1cccc2[nH]c(O)c(N=Nc3ccc(S(N)(=O)=O)cc3)c12,Potency,[3],inactive
same,outcome,[4],inactive
CCn1c(-c2nonc2N)nc2c(C#CC(C)(C)O)nc(CN3CCCC3)cc21,Potency,[3],23.2 µM (active)
same,outcome,[4],inactive
OCc1ccc(-c2nc(-c3ccc4c(c3)OCO4)c(-c3ccccn3)[nH]2)cc1,Potency,[3],inactive
same,outcome,[4],inactive
O=C(OC1CNC(C#Cc2cc3ncnc(Nc4ccc(Cc5ccccc5)cc4)c3s2)C1)N1CCOCC1 (configuration not stated),Potency,[3],2.07 µM (active)
same,outcome,[4],inactive
CCc1cccc(CC)c1C=Cc1cncc(C(=O)NC)c1,Potency,[3],26 µM (active)
same,outcome,[4],inactive
COc1cc2ncn(-c3cc(OCc4ccccc4C(F)(F)F)c(C(=O)N(C)C)s3)c2cc1OC,Potency,[3],7.33 µM (active)
same,outcome,[4],inactive
COC(=O)c1ccc2c(c1)/C(=C/c1cc(Br)c(O)c(Br)c1)C(=O)N2,Potency,[3],0.733 µM (active)
same,outcome,[4],inactive
CC(C)c1ccc(Nc2nccc(-c3cnn4ncccc34)n2)cc1,Potency,[3],26 µM (active)
same,outcome,[4],inactive
NS(=O)(=O)c1ccc(-c2ccc3c(NC(=O)C4CC4)n[nH]c3c2)cc1,Potency,[3],1.84 µM (active)
same,outcome,[4],inactive
Nc1nccc(-c2c(-c3ccc(F)cc3)ncn2CCCN2CCOCC2)n1,Potency,[3],9.23 µM (active)
same,outcome,[4],inactive
COC(=O)c1cncc(C=Cc2c(C)cc(O)cc2C)c1,Potency,[3],1.3 µM (active)
same,outcome,[4],inactive
NS(=O)(=O)c1ccc(Nc2ncc(-c3ccccc3)o2)cc1,Potency,[3],inactive
same,outcome,[4],inactive
Nc1ncnc2occ(-c3ccc(NC(=O)Nc4cc(C(F)(F)F)ccc4F)cc3)c12,Potency,[3],2.07 µM (active) and inactive
same,outcome,[4],inactive
Cc1ccc(NC(=O)c2ccnc(N3CCCC3)c2)cc1-c1ccc(C(=O)NCC2CC2)cc1,Potency,[3],inactive
same,outcome,[4],inactive
Clc1ccc(-c2nn3ncccc3c2-c2ccnc(Nc3ccccc3)n2)cc1,Potency,[3],0.292 µM (active)
same,outcome,[4],inactive
COc1cc(Nc2nccc(-c3cnn4ncccc34)n2)cc(OC)c1,Potency,[3],0.519 µM (active)
same,outcome,[4],inactive
NS(=O)(=O)c1cccc(Nc2cc(-c3ccc(F)cc3)[nH]n2)c1,Potency,[3],3.68 µM (active)
same,outcome,[4],inactive
NCc1ccc(-n2c(-c3nonc3N)nc3cnccc32)cc1,Potency,[3],inactive
same,outcome,[4],inactive
Cc1ccc2c(-c3ccnc(Nc4ccc5c(c4)OCCO5)n3)c(-c3ccc(C(F)(F)F)cc3)nn2n1,Potency,[3],0.823 µM (active)
same,outcome,[4],inactive
COc1ccc(-c2cc(-c3cn[nH]c3-c3ccccn3)ccn2)cc1,Potency,[3],14.6 µM (active)
same,outcome,[4],inactive
CCn1c(-c2nonc2N)nc2c(C#CC(C)(C)O)nc(OCCNC)cc21,Potency,[3],8.23 µM (active)
same,outcome,[4],inactive
CC(C)c1ccc2c(N=Nc3ccc(S(N)(=O)=O)cc3)c(O)[nH]c2c1,Potency,[3],inactive
same,outcome,[4],inactive
CNC(=O)c1cncc(C=Cc2ccccc2Cl)c1,Potency,[3],8.23 µM (active)
same,outcome,[4],inactive
COc1cc2c(cc1Nc1nc(N3CCc4ccccc43)c3cc[nH]c3n1)N(C(=O)CN(C)C)CC2,Potency,[3],inactive
same,outcome,[4],inactive
